Compounds with a hit are over-represented: about 4.2% of the library has one in this group of screens.
uPA generation – cell surface uPA generation inhibition. cell surface uPA generation assay, qHTS. Potency, µM (highest dose often 38.3 µM), for inactives: at the highest dose activity change, negative = inhibition, most hits filed as inhibitors. hit rate 0.31% among 330,000. AID 540303; active = well fitted inhibition curve with a large enough effect; inconclusive = small, poorly fitted or top-dose-only effect; inactive = no such curve, though single readings can be large or run the other way; tested in mouse RAW 264.7 cells; also: potency is read from the fitted curve at half-maximal effect; % is scaled to controls: 0 for no effect and ±100 for the full control effect; nearly all actives have a fitted effect of over 55% in size
Sfp inh – inhibitors of Bacillus subtilis Sfp phosphopantetheinyl transferase | Potency, µM, for inactives: largest response in the series, negative = inhibition, actives largely listed as inhibitors | Biochemical Sfp PPTase activity, qHTS | hit rate 3.5% among 310,000 | AID 1490 | Q9F4F7;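 also: the enzyme is Sfp with the accession as filed and its product quenches rhodamine fluorescence; potency is read from the fitted curve at half-maximal effect; 0% = enzyme reaction without inhibitor and -100% = no enzyme wells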
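Fluorescence-quenching assay with 15 nM Sfp, 5 uM rhodamine-CoA and 12.5 uM BHQ-2-labelled ybbR peptide in pH 7.6 Hepes/MgCl2 buffer. Enzyme was pre-incubated with compound for 15 min at room temperature. Rate was taken from the 30-min fluorescence change (525/598 nm).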
TCR activator – T cell receptor activation. primary human leukocytes, anti-CD3, IL-2 HTRF, 48 h. 330,000 tested, under 10 active. Potency, µM (top dose mostly 9.22 µM), inactives show top-dose activation of IL-2 secretion, usual class: activators. AID 504894; also: % of control where 0% means no effect
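1) Mix primary human leukocytes, a-CD3 beads and compound. 2) Incubate 48 hr. 3) Add HTRF IL-2 reagents (a-IL-2-K, a-IL-2-d2).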
ClpP mod – qHTS Assay for Activators of ClpP; purified B. subtilis ClpP, FRET peptide cleavage, 20 min; AID 651965, 2013; Potency, µM (doses to about 57.5 µM), without a hit: top-dose activity change, negative = active; hit rate 1.9% among 340,000; ATP-dependent Clp protease proteolytic subunit (Bacillus subtilis (strain 168)), P80244; active = well fitted falling curve with a large enough effect; inconclusive = small, poorly fitted or top-dose-only effect; inactive = no such curve, though single readings can be large or run the other way; also: potency is read from the fitted curve at half-maximal effect; the source files actives as falling curves though it sought activators and does not explain the sign; nearly all actives have a fitted effect of over 65% in size
Target sequence (P80244 whole entry, looked up): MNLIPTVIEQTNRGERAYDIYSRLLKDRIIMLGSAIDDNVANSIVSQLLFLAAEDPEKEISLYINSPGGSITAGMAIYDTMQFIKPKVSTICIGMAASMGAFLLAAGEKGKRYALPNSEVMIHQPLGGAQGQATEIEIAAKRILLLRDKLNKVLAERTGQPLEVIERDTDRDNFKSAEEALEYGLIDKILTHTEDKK
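ClpP 10 microg/mL final, pH 8 Tris/KCl buffer with BSA, glycerol, Tween-20; compound pinned in; FRET-FV substrate; RT 20 min; Ex320/Em430; ΔFRET vs ADEP 5.8 microM, DMSO, no enzyme.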
The depositor's hits bear a star; [ ] = dose if it differs, or a comment. Unless noted, calls follow the shape of the dose curve; as a rule, active = well fitted curve in the direction sought with a large enough effect; inconclusive = small, poorly fitted or top-dose-only effect, or another doubt; inactive = no such curve, though single readings can be large; an effect the other way counts as inactive or inconclusive.

For CCCOC(=O)C1=C(C)NC2=C(C(=O)CCC2)C1c1cccc(OC)c1OC (stereo not drawn) the results were uPA generation 4%, Sfp inh 9%, TCR activator -5% and ClpP mod 25µM*.
Screening Cc1ccccc1CSc1nc2n(n1)C(c1cccs1)C1=C(CCCC1=O)N2 (stereo not drawn) returned uPA generation 3%, Sfp inh -23%, TCR activator 1% and ClpP mod 22µM*.
For c1ccc(-c2nc(-c3ccncc3)n[nH]2)nc1 the results were uPA generation 0%, Sfp inh 14µM*, TCR activator 0% and ClpP mod 0%.
CC(=O)Nc1cccc(-c2cn3ccc(C)cc3n2)c1 was read as uPA generation inconclusive, Sfp inh -12%, TCR activator -1% and ClpP mod 3%.
For C/C=C\C=C\C(=O)N1CC2(CC(c3cccc(NC(=O)CC(c4ccccc4)c4ccccc4)c3)=NO2)C[C@H]1C(N)=O (stereo partly drawn) the results were uPA generation 1%, Sfp inh 45µM*, TCR activator 1% and ClpP mod -3%.
Cc1ccc(C(=O)c2c3ccc([N+](=O)[O-])cc3[n+]([O-])n2CCCN)cc1 was read as uPA generation 0.63µM*, TCR activator -1% and ClpP mod 1%.
Screening Nc1c(Cl)cc(Cl)cc1C(=O)OCC(=O)NC1CC1 returned uPA generation 3%, Sfp inh 4%, TCR activator -1% and ClpP mod 8.9µM*.
COc1ccc(S(=O)(=O)Nc2cccc(S(=O)(=O)N3CCCCCC3)c2)cc1 was read as uPA generation 5%, Sfp inh -6%, TCR activator -9%[46.1 µM] and ClpP mod 2%.
Screening COc1ccc(CC(=O)Nc2cccc(-c3cn4ccccc4n3)c2)cc1 returned uPA generation -5%, Sfp inh 1%, TCR activator -42%[46.1 µM] and ClpP mod 20µM*.
`COc1ccc(CCN2CC(O)=C(c3nc(C)cs3)C2=N)cc1OC` gave Sfp inh 0%, TCR activator 8% and ClpP mod 0%.
For Cc1cc(Nc2ccc3c(c2)OCCO3)c2cccc(C)c2n1 the results were uPA generation -6%, Sfp inh -9%, TCR activator 4%[46.1 µM] and ClpP mod 32µM*.
For CNc1nc(C(=O)O)nc(N2CCOCC2)n1 the results were uPA generation 17%, Sfp inh 56µM*, TCR activator -1%[46.1 µM] and ClpP mod -3%.
Screening O=C(O)c1ccccc1NC(=S)NC(=O)c1cccc2ccccc12 returned uPA generation -2%, Sfp inh 50µM* and TCR activator 0%.
CCc1ccc2[nH]c(=O)c(C(c3nnnn3Cc3ccccc3)N3CCOCC3)cc2c1 (stereo not drawn) was read as uPA generation 4%, Sfp inh 7%, TCR activator -2% and ClpP mod inconclusive.
`COc1ccc(-c2cc(C(=O)NCCc3ccc(OC)c(OC)c3)c3c(-c4ccc(F)cc4)[nH]nc3n2)cc1` gave ClpP mod -9%.
Screening Cc1ccc(NC(=O)Cn2c(=O)oc3cc(S(=O)(=O)NCc4ccccc4)ccc32)cc1 returned ClpP mod 4%.
Screening CN(C)S(=O)(=O)c1ccc(-c2csc(N/N=C/c3ccc(O)cc3)n2)cc1 returned uPA generation -5%, Sfp inh 50µM* and TCR activator -1%.
For O=S(=O)(c1cccc(NC(=S)Nc2ccc(Br)cc2Cl)c1)N1CCOCC1 the results were uPA generation 2%, Sfp inh 45µM*, TCR activator 5% and ClpP mod -13%.
Screening N#CC1=C(N)SC(N)=C(C#N)C1c1ccc(C(F)(F)F)cc1 returned Sfp inh -80%.
COc1cc2c(NC3CCN(C)CC3)nc(N3CCCN(C)CC3)nc2cc1OCCCCCN(C)C was read as ClpP mod 4%.
For N#CCSc1n[nH]c2nc3c(c(=O)n12)C1(CCCCC1)Cc1ccccc1-3 the results were uPA generation -2%, Sfp inh 50µM* and TCR activator 4%.
Screening CCOC(=O)C1=C(O)/C(=C/c2ccc(CNC(=O)C(=O)Nc3ccc(C)cc3)o2)N=C1C returned uPA generation 1%, Sfp inh 40µM*, TCR activator 4% and ClpP mod -2%.
Screening Cn1ccc2cc(S(=O)(=O)N3CCCN(C(=O)Nc4ccc(Br)cc4)CC3)ccc21 returned ClpP mod -21%.
For COc1ccc(-c2nc3cc(C)ccn3c2NCc2ccc3c(c2)OCO3)cc1 the results were uPA generation 1%, Sfp inh inconclusive, TCR activator -1% and ClpP mod 28µM*.
Cc1ccc2nsnc2c1NC(=O)c1ccc(-c2cc(Cl)ccc2Cl)o1 was read as uPA generation -10%, Sfp inh 28µM*, TCR activator 1% and ClpP mod -20%.
O=C(c1ccccc1)c1ccccc1C(=O)c1ccccc1 was read as uPA generation 4%, Sfp inh 15%, TCR activator -5% and ClpP mod 0%.
For Cc1ccc(CS(=O)(=O)Cc2ccc(C(=O)NCc3ccccn3)o2)cc1 the results were uPA generation 10%, Sfp inh 50µM*, TCR activator 4% and ClpP mod -1%.
COc1ccc(OC)c(C(c2nnnn2CC2CCCO2)N2CCN(C)CC2)c1 (stereo not drawn) was read as uPA generation 9%, Sfp inh -4%, TCR activator 2% and ClpP mod -2%.
`CCOC(=O)CN1C(=O)C(CC)Oc2ccccc21` (stereo not drawn) gave Sfp inh 14%, TCR activator 10% and ClpP mod 0%.
Screening COc1ccc(OCC(=O)NC(=S)NNC(=O)COc2ccc(Br)cc2Cl)cc1 returned uPA generation -1%, Sfp inh 22µM* and TCR activator 7%.
Clc1ccc(OCCCNCc2ccccc2)c2ccccc12 was read as uPA generation -1%, Sfp inh 56µM* and TCR activator -2%.
O=C(Nc1ccccc1C(=O)O)/C(=C/c1ccc(Cl)cc1Cl)NC(=O)c1ccco1 was read as uPA generation -9%, Sfp inh 3%, TCR activator -7% and ClpP mod 35µM*.
For CCCC(c1nnnn1CC(=O)OCC)N(Cc1cc2c(C)cc(C)cc2[nH]c1=O)C1CCCC1 (stereo not drawn) the results were uPA generation 4%, Sfp inh -13%, TCR activator -4% and ClpP mod inconclusive.
`Nc1ccccc1Nc1ccccc1` gave uPA generation 4%, Sfp inh -27%, TCR activator -14% and ClpP mod 28µM*.
CCCC[C@]12Cc3cc(OC)c(OC)cc3C(O1)C1=C(O2)C(=O)c2ccccc2C1=O was read as Sfp inh -24%.
CC(Oc1ccc(Br)cc1)C(=O)NCCCN1CCCC1=O (stereo not drawn) was read as uPA generation 2%, TCR activator -50% and ClpP mod 1%.
Screening O=C(N/N=C/c1ccccn1)C(=O)N1CCCCCC1 returned uPA generation -2%, Sfp inh 45µM*, TCR activator -1% and ClpP mod -1%.

Screening results as filed in PubChem.
